Common to all, as to assay: NCI-60 one-dose screen, 48 h (100 = growth as untreated, 0 = no growth, -100 = all killed)
Holding throughout (details): 10 µM

In assay [1] the test system is NCI-H23 lung.
Assay [2] relates to NCI-H226 lung.
Assay [3] has as its system NCI-H322M lung.
The test system of assay [4] is HOP-62 NSCLC.
The test system of assay [5] is NCI-H460 lung.
In assay [6] the test system is HOP-92 NSCLC.
The subject of assay [7] is NCI-H522 lung.
Assay [8] has as its system A549/ATCC NSCLC.
Assay [9] concerns 786-0 renal.
Assay [10] relates to COLO 205 colon.

The panel holds about 83,000 compounds, 20% with a hit somewhere; the sample as a whole holds those more often.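 Note: values are percent growth. 100 is the growth of untreated cells, values between 100 and 0 indicate rising inhibition; between -100 and 0 indicates cell death.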 Unmarked numbers belong to inactive results. Calls of active or inactive are those of the source. Rule for the calls: active = growth percent below 10; inactive = the rest.

On to `COc1ccc2[nH]c(O)c(N=NC(=O)c3cc(-c4ccc(C)cc4)nc4ccccc34)c2c1`, for which the growth is 86% in assay [1]; 90.6% in [2]; 102% in assay [3]; 102% in assay [4]; 95.8% in [5]; 97.8% in assay [6]. Moreover, the growth was 99.5% in assay [7], 87.2% in [8], 97.2% in assay [9] and 112% in assay [10].
`CC(=O)Oc1ccccc1C(=O)Oc1ccc(C(=O)/C=C/c2ccncc2)cc1`: the growth is 36.9% in [1]; 62.8% in assay [2]; 66.5% in assay [3]; 83.4% in [4]; 35.6% in [5]; 94.1% in [6]. Moreover, the growth was 59.1% in [7], 81% in [8], 53.2% in assay [9] and 40.4% in [10].
For `CCCCCCCCCCCCCCCCCCCC(=O)NCCc1c[nH]c2ccc(OC(=O)NOCCOCCOCCOCCOCCOCCOCCOCCOCCOCCOCCOCCOCCOCCOCCOCCOCCOCCOCCOCCOCCOCCOC)cc12`, the growth is 9.6% (active) in assay [1]; -23.3% (active) in assay [2]; -8.92% (active) in [3]; -30.7% (active) in [4]; 16% in assay [5]; -17.5% (active) in assay [6]. Moreover, the growth in assay [7] was -83.4% (active); in assay [8] it was 8.54% (active); in assay [9], 35.4%; in assay [10], -100% (active).
For the molecule `C=CC(=O)Nc1ccc(C(=O)/C=C/c2ccc(N(C)CCF)cc2)c(O)c1`, the growth in assay [1] was -26.7% (active); in assay [2], -11% (active); in assay [3], 25.6%; in [4] it was -27.5% (active); in [5], -9.21% (active); in assay [6], -3.32% (active). Besides, the growth in [7] is -76.9% (active); in [8], -60.7% (active); in [9] it was -42.2% (active); in assay [10], -69.1% (active).
As for `COc1ccc2[nH]c(=O)c(CSc3nccc(-c4ccc(Cl)cc4)n3)cc2c1`, the growth is 33.9% in assay [1]; -26.1% (active) in assay [2]; 44.9% in [3]; 32.9% in assay [4]; 9.38% (active) in assay [5]; 4.58% (active) in [6]. In addition, the growth in [7] is -32.2% (active); in [9], -28.6% (active); in [10] it was 20.5%.
In the case of `CC(=O)c1cc(C(=O)N2c3ccccc3Sc3ccccc32)n2ccc(C)cc12`, the growth in assay [1] is 42%; in assay [2], 40.2%; in assay [3], 72.2%; in assay [4], 58.6%; in assay [5], 12.3%; in [6], 38.1%. The growth in [7] was 49.6%; in assay [8], 56.9%; in assay [9], 44.5%; in assay [10], 67.7%.
As for `CN1CCN(c2ccc(Nc3nc(NCCNC(=O)c4ccc(C(F)(F)F)cc4)c4sccc4n3)cc2)CC1`, the growth in [1] was 49.3%; in assay [2], 72.3%; in [3], 28.3%; in [4], 19.4%; in [5], 16.7%; in [6], -15.3% (active). In addition, the growth in [7] was 24.6%; in assay [9], -56.6% (active); in [10], -87.6% (active).
Turning to `CC(=O)Nc1ccc(-c2cn(-c3cccc(C(=O)Nc4cc(CN5CCOCC5)cc(C(F)(F)F)c4)c3)nn2)cn1`, the growth is -92.6% (active) in [1]; -74% (active) in [2]; -94.3% (active) in assay [3]; -64.1% (active) in assay [4]; -65.3% (active) in assay [5]; -77.5% (active) in assay [6]. The figures for the growth in assay [7], in assay [9] and in assay [10] were -53.2% (active), -86% (active) and -91.5% (active), respectively.
For the molecule `COc1ccc(/C=C/C(=O)c2ccc(S(=O)(=O)NCCNc3nc(Nc4ccc(F)cc4)nc(N(C)C)n3)cc2)cc1`, the growth in assay [1] was 44.8%; in [2], 21.7%; in assay [3], 55.3%; in assay [4] it was 51.2%; in assay [5], 15.1%; in assay [6], -15.9% (active). Also, the growth is 57.3% in assay [7], 13.5% in [9] and 49.2% in assay [10].
As for `C/C(=N\N=C\c1ccc(N(C)C)cc1)c1ccc2c(c1)Nc1ccccc1S2`, the growth in assay [1] is 31.4%; in [2], 16.8%; in assay [3], 79.5%; in assay [4], 62.2%; in assay [5] it was 25%; in [6], 59.5%. The growth in assay [7] is 48.5%; in [9], 67.5%; in [10], 60.4%.
In the case of `O=C(/C=C/Nc1ccc(F)cc1F)c1ccc2c(c1)Nc1ccccc1S2`, the growth in assay [1] is 70.3%; in assay [2] it was 53.2%; in [3] it was 89.3%; in assay [4] it was 78.5%; in assay [5], 55.4%; in assay [6] it was 85.5%. Moreover, the growth in assay [7] is 75%; in [8], 81%; in [9], 88.1%; in assay [10], 80.6%.
For the molecule `O=C(CSc1nnc(-c2c[nH]c3ccccc23)n1-c1ccccc1)Nc1ccc(C(=O)/C=C/c2ccccc2Cl)cc1`, the growth is 36.1% in assay [1]; 75.6% in assay [2]; 97.3% in [3]; 91.9% in assay [4]; 89% in [5]; 96.5% in assay [6]. Moreover, the growth in [7] is 83.1%; in assay [8], 91.1%; in assay [9] it was 103%; in assay [10], 96.2%.
For the molecule `Nc1n[nH]c2cccc(C#Cc3cccc(NC(=O)Nc4cc(C(F)(F)F)cc(C(F)(F)F)c4)c3)c12`, the growth was -88.4% (active) in assay [1]; -52.6% (active) in assay [2]; -22.4% (active) in [3]; -55.3% (active) in [4]; -56.8% (active) in [5]; -71.5% (active) in assay [6]. The growth in [7] is -58.4% (active); in assay [8] it was -35.3% (active); in assay [9], -20.3% (active); in [10], -77.5% (active).

For the origin of these results see PubChem BioAssay (NCI).
